# The list is not random: actives were taken first. Their share in the collection is about 28%.
# CYP2C9 activ: activators of human CYP2C9. P11712. activation factor at 5 µM. recombinant CYP2C9, luciferin-H conversion, luminescence; stronger effect = higher value; factor 1 = untreated enzyme, 0 = blocked. 1.4% of 96,000 active;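 active = activation factor of 2 or more for CYP2C9 at a 5 µM dose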
# Target sequence (P11712 whole entry, looked up): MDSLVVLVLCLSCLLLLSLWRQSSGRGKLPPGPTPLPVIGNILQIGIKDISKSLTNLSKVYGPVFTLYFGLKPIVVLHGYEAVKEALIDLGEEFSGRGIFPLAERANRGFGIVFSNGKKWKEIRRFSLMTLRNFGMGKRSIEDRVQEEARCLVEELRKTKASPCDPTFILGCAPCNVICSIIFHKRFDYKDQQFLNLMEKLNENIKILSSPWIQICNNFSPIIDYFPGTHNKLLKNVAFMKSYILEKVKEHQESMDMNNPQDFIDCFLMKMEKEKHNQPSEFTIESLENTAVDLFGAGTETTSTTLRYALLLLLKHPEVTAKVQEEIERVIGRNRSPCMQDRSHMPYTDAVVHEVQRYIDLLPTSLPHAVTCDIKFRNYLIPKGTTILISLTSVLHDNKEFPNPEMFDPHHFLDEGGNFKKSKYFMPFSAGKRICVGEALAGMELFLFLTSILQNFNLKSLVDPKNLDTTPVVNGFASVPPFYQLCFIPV
# CYP2C9 inh: human CYP2C9 inhibition. P11712. CYP2C9 Supersomes, luciferin-H conversion, luminescence. inhibition, % at 5 µM. 20% of 96,000 active. AID 777;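 active = blocking of liver enzyme CYP2C9 beyond about 50% at 5 µM, limit read from the data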
# Mac1 fbg enh: enhancers of human CD11b/CD18 binding to fibrinogen; P05107+P11215; K562 CD11b/CD18 adhesion to fibrinogen, ATPlite luminescence; activation, % at 10 µM; 0.07% of 93,000 active; AID 1499;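 active = 10 µM primary screen giving 50% or more activity, confirmed by 40% or more on retest at that dose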
# CYP2C19 activ: cytochrome P450 2C19 (human) activation | P33261 | recombinant CYP2C19, luciferin-H EGE luminescence; stronger effect = higher value; 0 = fully inhibited enzyme, 1 = untreated enzyme | activation factor at 5 µM | 96,000 tested, under 10 active;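 active = activation factor of at least 2 at 5 µM in the primary screen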
# CD11b adhes inh: CD11b/CD18-fibrinogen binding inhibition; AID 1497; 0.54% of 93,000 active; K562 CD11b/CD18 adhesion to fibrinogen, ATPlite luminescence; Mn2+ added to activate the integrin; P05107+P11215; inhibition, % at 10 µM;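 active = primary inhibition of 50% or more at 10 µM, then 40% or more on retest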
# CYP2C19 inh: inhibitors of human CYP2C19 | CYP2C19 Supersomes, luciferin-H EGE luminescence, 30 min | inhibition, % at 5 µM | 21% of 96,000 active | AID 778;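 active = CYP2C19 inhibition above a set limit at 5 µM in the primary screen, cut at about 50% in these data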
# Numbers stand for hits; n = inactive; x = no result given.
SMILES,CYP2C9 activ,CYP2C9 inh,Mac1 fbg enh,CYP2C19 activ,CD11b adhes inh,CYP2C19 inh
Cc1ccc(CNC(=O)C2CCC(=O)N2C2CCCCC2)cc1 (stereo not drawn),n,n,x,n,x,n
Cc1ccc(CSC2=Nc3ccccc3C3=NC(CC(=O)NCc4ccco4)C(=O)N23)cc1 (stereo not drawn),n,79,n,n,n,n
CCSC(C)CC1CC(=O)CC(=O)C1 (stereo not drawn),n,n,n,n,n,n
CCOc1cc(C(=S)N2CCC(O)CC2)ccc1OS(=O)(=O)c1ccc(Br)cc1,n,67.5,n,n,n,86.7
CCOC(=O)CN1C(=O)C(O)=C(C(C)=O)C1c1ccccc1 (stereo not drawn),n,n,n,n,n,n
CCc1ccc(NC(=O)CSc2nnc(-c3cccs3)n2CC)cc1,n,52,n,n,n,n
Cc1ccccc1CN1CCN(C/C=C/c2ccccc2)CC1,n,n,n,n,n,n
O=C(Cn1cnc2c(nnn2Cc2ccc(F)cc2)c1=O)N1CCN(c2ccccc2)CC1,n,n,x,n,x,n
Cc1ccc(CON=C2CCN(c3ncc(C(F)(F)F)cc3Cl)CC2)cc1,n,n,x,n,x,n
COc1ccc(S(=O)(=O)NCC(c2cccnc2)N2CCN(c3ccccc3OC)CC2)cc1C (stereo not drawn),n,n,x,n,x,73.5
CC(=O)C(C(C)=O)c1c(Cl)c(O)c(O)c2c(C(=O)c3ccccc3)coc12,n,86.3,n,n,n,n
N#C/C(=C/c1ccc(Sc2nc3ccccc3[nH]2)o1)c1cccc(F)c1,n,95.1,n,n,n,92.2
Cc1cc(NC(=O)CSc2nc3ccc(Cl)cc3[nH]2)no1,n,62,n,n,n,n
CCN(CC)CCn1c(NCc2nc3ccccc3n2Cc2ccccc2)nc2ccccc21,n,85.7,n,n,n,n
CCOC(=O)CSc1nc2cc(C(=O)N3CCC(C(N)=O)CC3)ccc2c(=O)n1-c1ccccc1,n,58.6,n,n,n,n
C=C1CSc2nc3ccccc3c(=O)n21,n,n,n,n,n,n
O=C(O)CCN1C(=O)/C(=C\c2ccc(-c3nc4ccccc4s3)o2)SC1=S,n,n,n,n,n,n
Fc1ccccc1NC(=S)NN(Cc1ccccc1)c1ccccc1,n,82.3,n,n,n,95.4
CCCCCCc1cc2cc(-c3nnc(-c4ccccc4O)o3)c(=O)oc2cc1O,n,90,n,n,98,n
CCOC(=O)c1cc(-c2ccccc2)sc1NC(=O)CN1C(=O)NC(CC)(c2ccccc2)C1=O (stereo not drawn),n,89,n,n,n,n
Cc1ccc2nc(-c3ccco3)c(Nc3ccccc3)n2c1,x,x,n,x,n,x
CC(C)C(NC(=O)OC(C)(C)C)C(=O)N1CCCC1C(=O)NC(Cc1ccccc1)C(N)=O (stereo not drawn),n,n,x,n,x,n
O=C(NC1CCCCC1)NC1CC2CCC(C1)N2Cc1nnnn1Cc1ccc2c(c1)OCO2 (stereo not drawn),n,n,x,n,x,n
N#CCCN1CCN(S(=O)(=O)c2ccc(S(=O)(=O)NCc3ccccc3)cc2)CC1,n,n,n,n,n,n
Cc1cccc(NC(=O)CC2CCC2)c1,n,n,x,n,x,n
SMILES,CYP2C9 activ,CYP2C9 inh,Mac1 fbg enh,CYP2C19 activ,CD11b adhes inh,CYP2C19 inh
CCOC(=O)N1CCC(N2Cc3cccc(C(=O)Nc4ccc(OC)c(OC)c4)c3C2=O)CC1,n,95,n,n,n,70
CCC(=O)Nc1sc2c(c1C#N)CC(C)(CC)OC2 (stereo not drawn),n,n,x,n,x,51.3
COc1ccc(NC(C)=O)cc1NC(C)C(=O)Nc1ccccc1F (stereo not drawn),n,n,n,n,n,n
CC(C(=O)Nc1ccc2nccnc2c1)N1C(=O)C2C3C=CC(C3)C2C1=O (stereo not drawn),n,n,n,n,n,n
COc1ccc(S(=O)(=O)n2oc(=O)cc2-c2ccccc2)cc1,n,n,n,n,n,n
Cc1ccc(-c2nc3ccccn3c2NCc2ccc3c(c2)OCO3)cc1,n,72,x,n,x,80
O=[N+]([O-])c1ccc(NC(=S)NCCc2ccc(F)cc2)cc1,x,x,n,x,n,x
CCOc1cc(C=C(C(=O)OC)C(=O)OC)ccc1OCc1ccc([N+](=O)[O-])cc1,n,n,n,n,n,n
O=c1[nH]cnc2scc(C3COc4ccccc4O3)c12 (stereo not drawn),n,80,n,n,n,88
COc1ccc(S(=O)(=O)Nc2ccc(NC(C)=O)cc2)cc1OC,n,67,n,n,n,95
CCN(CC)S(=O)(=O)c1ccc2oc(C(=O)NC3CCCc4ccccc43)c(C)c2c1 (stereo not drawn),n,59.2,n,n,n,n
O=C(CCC1CCCCC1)N1CCN(Cc2ccc3c(c2)OCO3)CC1,n,86.8,n,n,n,91.4
COc1ccc(C2C(C(=O)c3ccc(C)o3)=C(O)C(=O)N2c2cc(C)on2)cc1OC (stereo not drawn),n,n,n,n,n,n
CC(C)CNC(=O)c1ccc(COc2ccc(Cl)cc2Cl)o1,n,76,n,n,n,n
O=C(c1ccco1)N1CCN(Cc2ccc(Cl)cc2)CC1,n,n,x,n,x,n
CC(=O)c1cccc(NC(=O)COc2nsnc2N2CCOCC2)c1,n,n,n,n,n,n
CCOC(=O)n1c(=O)n(Cc2ccc(Cl)c(Cl)c2)c2ccccc21,n,53.3,n,n,n,51.3
CCCCC(NC(C)=O)c1nc2ccccc2n1CCCC (stereo not drawn),n,n,n,n,n,n
CC(C)(CN1CCCCC1)NS(=O)(=O)c1ccc(Cl)cc1,n,n,n,n,n,54.6
COc1ccc(S(=O)(=O)N2CCC(C(=O)Nc3cccc(Cl)c3)CC2)cc1OC,n,n,n,n,n,53
CCn1c(=O)c(=O)[nH]c2cc(C(=O)N3CCN(c4ccccc4F)CC3)ccc21,n,n,n,n,n,n
CCSc1cc(C)nc2ncnn12,n,n,n,n,n,n
Cc1nc2ccc(S(=O)(=O)NC(C(=O)NC3CCCC3)C(C)C)cc2s1 (stereo not drawn),n,n,n,n,n,n
Cc1ccc(-c2nc(C3CCN(S(C)(=O)=O)CC3)no2)cc1,n,n,n,n,n,n
COc1ccc(NC(=O)CN2CCOCC2)cc1,n,n,n,n,n,n
Cc1noc(/C=C/c2ccco2)c1S(=O)(=O)N1CCC(C(=O)N2c3ccccc3CC2C)CC1 (stereo not drawn),n,70,n,n,n,n
CNC(=O)c1csc(-c2ccc(C)cc2)n1,n,n,n,n,n,n

# Source: PubChem
